Measured values from PubChem BioAssay AID1347423 (Functional Genomics Laboratory (NCATS/FGL), 2020).
In all, about 52,000 sequences went through this assay and about 210 (0.4%) were called active. The full list was thinned out, with actives kept by preference. Unmarked numbers belong to inactive results.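 Rule for the calls: active = gene whose silencing raises cell survival under the drug, median off-target-corrected z-score across its silencing RNAs 2 or more; inactive = the rest.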

Assay: Resistance to Poly (ADP-Ribose) Polymerase inhibitor: Gene Identification via Genome-wide siRNA Screen
Conditions: mouse BRCA2 R2336H ES cells, olaparib, CellTiter-Glo viability; active compounds read high
Method in brief: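 Genome-wide siRNA screen (3 siRNAs/gene, 20 nM) in mouse ES cells carrying hypomorphic BRCA2 R2336H; olaparib 500 nM added 48 h post-transfection, CellTiter-Glo viability 72 h later. Normalized to plate-median negative control; MAD z-scores, gene median, seed-adjusted.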
Sequence CCAUCUAUGAUCCCAGAGCTT against Fbxw9 has a z-score of 0.241. GCCCAUUAUUUUCGGACUGTT against Olfr845 showed a z-score of -2.22. Work on GGGACAUACAUAUCCUCCUTT against 1300013D05Rik yielded a z-score of 1.31. Work on CCGAAAUAAGGCUAGCUCATT against Rfxdc1 yielded a z-score of 1.33. With “CCCUAGAAUGGGAAUGUCATT against C030022K24Rik” the z-score was 0.313. In the case of “GGAAAGUGUGUUCAUUAGUTT against Pla2g2d”, the z-score was -0.775. With CCGGGUCAGGACAAUUCAUTT against Hsd17b1 the z-score was 1.29 (active). For GCACUGGAAUCAAACCAUCTT against Ppp2r5b, the z-score was 2.45 (active). Sequence GGCUAUAUCAAUGAAUUUGTT against Polr3b has a z-score of 0.129. With CGAAAGUUACUCAUAGAGATT against Itga6 the z-score was 0.364 (active). In the case of GGAGUGAAAUUUACUGGGUTT against Hdgfrp3, the z-score was 1.78. GGUUGUGGAACUAGAAUAUTT against Wdr12 showed a z-score of -1.25. With GGAGAUGUGUGCUAUGUGGTT against Gzmb the z-score was -1.14. Sequence “GCAAAAAUUAUGCAGAGCATT against Olfr1443” has a z-score of 2.55. In the case of CCUAUGAAGCUCCAUUAUGTT against Madcam1, the z-score was 0.762. With GGUGCCUGACCAAAAAGGATT against A830094I09Rik the z-score was 2.67 (active). For GGGAAAAAUAUCAGUUAUGTT against Khdrbs1, the z-score was 1.08 (active). In the case of GGACUGGUUCUUCAGUACCTT against Cradd, the z-score was 2.24. GAACCUUUUCCGUUUCGAGTT against Cebpb showed a z-score of 0.245. For CCAUUCGGACCAAAGUGUATT against 4930563C04Rik, the z-score was -1.48. With “CCGGCAACAUGCGUGAAUUTT against Trpv4” the z-score was -0.769. Sequence GGCCUUGGGAAGGAAAGAGTT against Mospd1 has a z-score of -1.74. “CCAUGGAGAAUCAUGACAGTT against Slfn1” gave a z-score of 0.281. With “GGAAUUUGAUUCUCUGCCUTT against 6820429M01” the z-score was 0.0636. For “CCCUGUACACACCUAAAAATT against D10Ertd438e”, the z-score was 1.39. GGCAUAACUGAUCAUACGCTT against Foxp3 showed a z-score of 1.06. “GGGAUGAGUAUGCUUAUGGTT against Rgpr” showed a z-score of 0.176. Sequence GGUGAAGCUGAAACAACAUTT against BC020002 has a z-score of 0.323. For “GGCUUAUGUCCCAAAGCUATT against Nexn”, the z-score was 1.35.
